Here are results for 7 compounds from PubChem BioAssay (EPA / NIEHS).

Inconclusive results are not listed. The source made the active and inactive calls. Rule for the calls, unless noted: active = hit-call score of the fitted dose curve at least 0.9, where 1 is the maximum; inactive = score below 0.9.

The nature of assay [1]: ACEA_ER_80hr: ACEA Biosciences xCELLigence Real-Time Cell Analysis on Estrogen Receptor Agonism for Proliferation (AID 2282667; active = hit-call score of the fitted dose curve at least 0.9, where 1 is the maximum). Particulars: T47D proliferation, impedance (xCELLigence), 80 h. The procedure, abridged: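 Real-time impedance growth kinetics of human T-47D breast cells read 80 h after dosing, gain-of-signal fitted relative to DMSO. Compounds: 1:4 serial series, top final concentration 100 uM, n = 2.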

A short description of assay [2]: ATG_CRE_CIS: Attagene CIS-FACTORIAL HepG2 Assay for human cAMP Responsive Element (CRE) binding protein 3 (AID 2282926). As to conditions: HepG2 CRE cis-reporter, Attagene multiplexed mRNA; actives raise or lower the signal. The essentials:
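Multiplexed transcription-unit reporters transfected into HepG2; 24 h dosing; RT-PCR/capillary electrophoresis fluorescence read-out; bidirectional fit vs DMSO.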

The target in assay [3] is CCAAT/enhancer-binding protein beta (Homo sapiens) (UniProt P17676). The assay can be described thus: ATG_C_EBP_CIS: Attagene CIS-FACTORIAL HepG2 Assay for human CCAAT/Enhancer Binding Protein (C/EBP) beta (AID 2282927). As to conditions: HepG2 Attagene cis-factorial transcription factor reporter; actives raise or lower the signal. The essentials:
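Endogenous C/EBPb-driven reporter transcripts measured in transfected human HepG2 cells at 24 h via RT-PCR and capillary electrophoresis of labelled fragments. Activity fitted in both directions relative to DMSO baseline.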

Assay [4] in a line: ATG_CMV_CIS: Attagene CIS-FACTORIAL HepG2 Assay for human CMV (Internal Marker) (AID 2282928).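 Note: endpoint acts as a background internal control marker rather than a target.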 As to conditions: HepG2 CMV promoter reporter, transcription factor profiling; actives raise or lower the signal. The essentials:
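After transient transfection of HepG2 with reporter transcription units driven by cis-regulatory promoters, cells receive test chemical for 24 h. Labeled reporter amplicons, digested with HpaI, are sized and quantified by capillary electrophoresis against DMSO.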

Assay [5] can be described thus: ATG_DR4_LXR_CIS: Attagene CIS-FACTORIAL HepG2 Assay for human Liver X Receptor (LXR), DR4 submotif (AID 2282929). Particulars: HepG2 Attagene DR4 cis-reporter, mRNA transcription; actives raise or lower the signal. The essentials:
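Transiently transfected HepG2 liver cells; cis-regulated reporters; 24 h dosing. RT-PCR plus CE read-out of reporter mRNA. DMSO baseline, bidirectional curve fitting.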

The target of assay [6] is Aryl hydrocarbon receptor (Homo sapiens) (UniProt P35869). As to the kind of experiment: ATG_Ahr_CIS: Attagene CIS-FACTORIAL HepG2 Assay for human Aryl Hydrocarbon Receptor (Ahr) (AID 2282930). Particulars: HepG2 AhR cis-factorial reporter transcription; actives raise or lower the signal. The procedure, abridged: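 Reporter mRNA levels, quantified by RT-PCR and fluorescent capillary electrophoresis, reflect endogenous AhR transcriptional activity in HepG2 cells carrying transfected cis-promoter reporter constructs. Readout at 24 h post-dose; gain or loss fitted against DMSO baseline.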

Assay [7] in a line: ATG_AP_1_CIS: Attagene CIS-FACTORIAL HepG2 Assay for human Activator Protein 1 (AP-1) (AID 2282931). Particulars: HepG2 Attagene cis-factorial AP-1 reporter mRNA; actives raise or lower the signal. The procedure, abridged:
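We transfected HepG2 cells transiently with a set of cis-regulated reporter transcription units, dosed them for 24 h, and quantified reporter mRNA via RT-PCR and capillary electrophoresis, scoring gain or loss of signal relative to DMSO.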

Assay [8] is described as follows: ATG_AP_2_CIS: Attagene CIS-FACTORIAL HepG2 Assay for human Activator Protein 2 (AP-2) (AID 2282932). As to conditions: HepG2 AP-2 cis-reporter, Attagene transcription factor profiling; actives raise or lower the signal. The procedure, abridged: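 Step one: transient transfection of HepG2 with reporter transcription units. Step two: 24 h chemical exposure. Step three: RNA extraction, RT-PCR, labelled fragment analysis by capillary electrophoresis; DMSO serves as baseline.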

A short description of assay [9]: ATG_BRE_CIS: Attagene CIS-FACTORIAL HepG2 Assay for human Bone Morphogenetic Protein (BMP) Response Element (BRE) (AID 2282933). As to conditions: HepG2 BMP response element reporter, Attagene transcription factor profiling; actives raise or lower the signal. The essentials:
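Fluorescence-labelled reporter cDNA fragments, separated by capillary electrophoresis, gave the signal for this component of a 52-readout multiplex. HepG2 cells were transfected, exposed to chemicals for 24 h, and compared with DMSO using bidirectional fitting.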

Assay [10] concerns the target Retinoic acid receptor alpha (Homo sapiens) (UniProt P10276). As to the kind of experiment: ATG_DR5_RAR_CIS: Attagene CIS-FACTORIAL HepG2 Assay for human Retinoic Acid Receptor Alpha (RARE), DR5 submotif (AID 2282934).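 For AC50: reporter responds to endogenous RAR alpha beta and gamma in HepG2 not RARA alone.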 As to conditions: HepG2 Attagene cis-factorial RARE DR5 reporter, mRNA; actives raise or lower the signal. The essentials:
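Reporter transcripts from a DR5-regulated unit, measured via RT-PCR plus capillary electrophoresis, reflect endogenous RAR activity in transiently transfected human HepG2 liver cells. Exposure lasted 24 h; gain or loss of signal scored against DMSO.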

Assay [11] concerns the target Transcription factor E2F1 (Homo sapiens) (UniProt Q01094). As to the kind of experiment: ATG_E2F_CIS: Attagene CIS-FACTORIAL HepG2 Assay for human E2F Transcription Factor 1 (AID 2282935). Particulars: HepG2 Attagene cis-reporter, E2F reporter RNA transcripts; actives raise or lower the signal. The essentials:
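Total RNA from 24 h-treated, reporter-transfected HepG2 cells undergoes DNase I treatment, oligo(dT) reverse transcription, PCR and 6-FAM primer extension before capillary electrophoresis.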

Assay [12] in a line: ATG_E_Box_CIS: Attagene CIS-FACTORIAL HepG2 Assay for human Enhancer Box (E-box) (AID 2282936). As to conditions: HepG2 E-box cis-reporter transcription, actives raise or lower the signal. The procedure, abridged:
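DMSO served as negative control and baseline for bidirectional fitting. Human hepatoma HepG2 cells, transiently transfected with cis-reporter constructs, were dosed 24 h; reporter mRNA read by RT-PCR and capillary electrophoresis.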

Assay [13] can be described thus: ATG_M_61_CIS: Attagene CIS-FACTORIAL HepG2 Assay for M61 Transcription Factor (Internal Marker) (AID 2282937). Particulars: HepG2 Attagene CIS-FACTORIAL M61 internal marker reporter; actives raise or lower the signal. The essentials: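 Multiplexed reporter mRNA assay, HepG2 human hepatoma cells, 24 h treatment. Signal: FAM-labelled, HpaI-digested RT-PCR fragments by CE. Fit: bidirectional, baseline DMSO.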

Assay [14] is described as follows: ATG_EGR_CIS: Attagene CIS-FACTORIAL HepG2 Assay for human Early Growth Response 1 (EGR1) (AID 2282938). Particulars: HepG2 Attagene CIS-FACTORIAL EGR reporter mRNA; actives raise or lower the signal. The procedure, abridged: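 Multiplexed cis-reporter system in human hepatoma HepG2 cells, transiently transfected. Cells are dosed for 24 h; reporter transcripts are amplified, fluorescently tagged and sized by capillary electrophoresis, with DMSO as negative control.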

Assay [15] in a line: ATG_M_19_CIS: Attagene CIS-FACTORIAL HepG2 Assay for M19 Transcription Factor (Internal Marker) (AID 2282939). As to conditions: HepG2 Attagene CIS-FACTORIAL M19 internal marker reporter; actives raise or lower the signal. The procedure, abridged:
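HepG2, MRTU transient transfection, 24 h dosing. Total RNA → RT-PCR → 6-FAM primer extension → HpaI digest → CE fluorescence. Bidirectional curve fit, DMSO negative control.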

A short description of assay [16]: ATG_ERE_CIS: Attagene CIS-FACTORIAL HepG2 Assay for Estrogen Response Element (ERE) (AID 2282940). Particulars: HepG2 ERE cis-reporter, Attagene RNA transcript; actives raise or lower the signal. The procedure, abridged: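 After a 24 h chemical treatment, RNA from reporter-transfected HepG2 cells is reverse-transcribed, PCR-amplified and fluorescently labelled. Fragments separated by capillary electrophoresis give reporter signal; DMSO serves as negative control.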

Assay [17] can be described thus: ATG_Ets_CIS: Attagene CIS-FACTORIAL HepG2 Assay for human Erythroblast Transformation Specific (ETS) (AID 2282941). Particulars: HepG2 ETS cis-reporter transcription, actives raise or lower the signal. The essentials:
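Human HepG2 hepatoma cells were transiently transfected with promoter-driven reporter constructs and treated for 24 hours. Reporter transcripts were quantified by RT-PCR with fluorescent primer extension; bidirectional curve fitting used DMSO as reference.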

In assay [18] the target is Hepatocyte nuclear factor 3-beta (Homo sapiens) (UniProt Q9Y261). The assay can be described thus: ATG_FoxA2_CIS: Attagene CIS-FACTORIAL HepG2 Assay for human Forkhead box A2 (FOXA2) (AID 2282942). As to conditions: HepG2 cis-reporter transcription factor activity, 24 h; actives raise or lower the signal. The procedure, abridged:
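Multiplexed cis-element reporter assay in transiently transfected HepG2. Twenty-four hours post-dosing, RNA was reverse-transcribed, amplified, FAM-labelled, HpaI-digested and separated by CE. Activity gain or loss relative to DMSO.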

Assay [19] is described as follows: ATG_FoxO_CIS: Attagene CIS-FACTORIAL HepG2 Assay for human Forkhead box O (FoxO) (AID 2282943). Particulars: HepG2 Attagene cis-reporter, FoxO element, mRNA; actives raise or lower the signal. The procedure, abridged:
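Endogenous transcription factor activity read from multiplexed cis-promoter reporter transcripts in transiently transfected HepG2, 24 h after dosing. Reporter RNA measured via RT-PCR plus capillary electrophoresis of FAM-labeled products; gain or loss relative to DMSO.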

Assay [20] is described as follows: ATG_GATA_CIS: Attagene CIS-FACTORIAL HepG2 Assay for human GATA Binding Protein (AID 2282944). Particulars: HepG2 GATA cis-element reporter, Attagene multiplex mRNA; actives raise or lower the signal. The essentials: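 Cells: HepG2, transiently transfected with cis-regulated reporter transcription units. Exposure: 24 h. Detection: RT-PCR plus capillary electrophoresis of FAM-labeled fragments. Analysis: bidirectional, DMSO as baseline.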

CCAAT/enhancer-binding protein beta (Homo sapiens), sequence (P17676 whole entry, looked up, the tested form may be a part): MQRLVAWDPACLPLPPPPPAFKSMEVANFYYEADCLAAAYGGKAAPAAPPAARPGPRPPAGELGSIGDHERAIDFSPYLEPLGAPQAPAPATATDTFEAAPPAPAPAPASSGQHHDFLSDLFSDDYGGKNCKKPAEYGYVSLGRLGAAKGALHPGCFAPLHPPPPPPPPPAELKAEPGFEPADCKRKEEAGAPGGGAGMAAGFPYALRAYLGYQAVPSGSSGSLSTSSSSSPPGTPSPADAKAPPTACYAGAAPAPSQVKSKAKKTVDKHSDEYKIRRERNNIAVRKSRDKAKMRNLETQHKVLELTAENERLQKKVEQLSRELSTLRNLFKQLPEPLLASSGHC
Retinoic acid receptor alpha (Homo sapiens), sequence (P10276 whole entry, looked up): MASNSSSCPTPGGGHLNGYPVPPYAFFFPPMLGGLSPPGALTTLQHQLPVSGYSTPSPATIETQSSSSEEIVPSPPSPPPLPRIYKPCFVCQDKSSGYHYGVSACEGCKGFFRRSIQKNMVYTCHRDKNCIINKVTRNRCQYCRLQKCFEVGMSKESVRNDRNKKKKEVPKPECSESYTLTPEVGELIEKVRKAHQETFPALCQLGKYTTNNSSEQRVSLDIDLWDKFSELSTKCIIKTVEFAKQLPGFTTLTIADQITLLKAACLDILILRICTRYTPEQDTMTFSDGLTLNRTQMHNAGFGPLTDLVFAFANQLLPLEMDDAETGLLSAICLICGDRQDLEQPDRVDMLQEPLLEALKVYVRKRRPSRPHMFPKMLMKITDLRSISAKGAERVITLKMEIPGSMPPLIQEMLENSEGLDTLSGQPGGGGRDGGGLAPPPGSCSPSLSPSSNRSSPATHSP
Aryl hydrocarbon receptor (Homo sapiens), sequence (P35869 whole entry, looked up): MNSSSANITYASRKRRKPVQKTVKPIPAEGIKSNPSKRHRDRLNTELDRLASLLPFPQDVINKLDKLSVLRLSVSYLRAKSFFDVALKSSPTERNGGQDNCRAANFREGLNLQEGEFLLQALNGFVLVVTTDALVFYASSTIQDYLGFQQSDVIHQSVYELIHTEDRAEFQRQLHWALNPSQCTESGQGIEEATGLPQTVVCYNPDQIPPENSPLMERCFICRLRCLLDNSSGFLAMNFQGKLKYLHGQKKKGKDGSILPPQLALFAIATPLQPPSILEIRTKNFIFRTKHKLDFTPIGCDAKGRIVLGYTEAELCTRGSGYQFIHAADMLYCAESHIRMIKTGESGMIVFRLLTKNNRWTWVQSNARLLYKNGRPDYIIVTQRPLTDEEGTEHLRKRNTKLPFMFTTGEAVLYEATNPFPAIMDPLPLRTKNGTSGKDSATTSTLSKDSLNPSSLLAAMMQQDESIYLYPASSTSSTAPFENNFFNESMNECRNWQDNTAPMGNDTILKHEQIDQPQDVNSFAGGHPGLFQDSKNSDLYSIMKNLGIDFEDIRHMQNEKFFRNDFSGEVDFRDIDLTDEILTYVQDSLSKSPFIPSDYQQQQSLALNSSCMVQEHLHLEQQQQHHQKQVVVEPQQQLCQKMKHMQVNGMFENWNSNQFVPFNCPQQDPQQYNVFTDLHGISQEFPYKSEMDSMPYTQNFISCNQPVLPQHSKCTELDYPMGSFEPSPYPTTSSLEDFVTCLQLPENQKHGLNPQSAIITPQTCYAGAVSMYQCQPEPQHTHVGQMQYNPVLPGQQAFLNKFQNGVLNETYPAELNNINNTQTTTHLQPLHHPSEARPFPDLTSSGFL
Hepatocyte nuclear factor 3-beta (Homo sapiens), sequence (Q9Y261 whole entry, looked up): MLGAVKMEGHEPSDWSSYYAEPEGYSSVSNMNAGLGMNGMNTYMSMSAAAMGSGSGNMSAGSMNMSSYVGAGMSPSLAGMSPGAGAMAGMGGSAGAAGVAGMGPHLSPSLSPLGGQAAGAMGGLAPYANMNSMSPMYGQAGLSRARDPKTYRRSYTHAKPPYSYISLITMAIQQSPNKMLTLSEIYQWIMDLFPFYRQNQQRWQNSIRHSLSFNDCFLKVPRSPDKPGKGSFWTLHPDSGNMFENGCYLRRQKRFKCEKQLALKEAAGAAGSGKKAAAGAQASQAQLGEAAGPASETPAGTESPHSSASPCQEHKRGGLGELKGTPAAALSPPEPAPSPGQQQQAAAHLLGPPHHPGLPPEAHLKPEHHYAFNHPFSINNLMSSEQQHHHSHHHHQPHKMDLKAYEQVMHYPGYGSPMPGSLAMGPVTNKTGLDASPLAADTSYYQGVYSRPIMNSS
Transcription factor E2F1 (Homo sapiens), sequence (Q01094 whole entry, looked up): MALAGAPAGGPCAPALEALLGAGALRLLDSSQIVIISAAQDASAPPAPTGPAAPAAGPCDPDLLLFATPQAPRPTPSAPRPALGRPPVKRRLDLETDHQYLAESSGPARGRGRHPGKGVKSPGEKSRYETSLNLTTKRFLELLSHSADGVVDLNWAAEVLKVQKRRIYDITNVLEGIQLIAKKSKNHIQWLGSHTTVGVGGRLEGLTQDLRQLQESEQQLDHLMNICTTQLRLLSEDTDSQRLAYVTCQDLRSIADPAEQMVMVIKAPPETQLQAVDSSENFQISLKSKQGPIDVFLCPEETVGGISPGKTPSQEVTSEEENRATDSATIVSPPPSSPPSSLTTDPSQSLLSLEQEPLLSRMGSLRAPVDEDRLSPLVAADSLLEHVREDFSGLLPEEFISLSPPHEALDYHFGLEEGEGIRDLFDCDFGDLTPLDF

In the case of `CCc1ccc(C)nc1`, the outcome in assay [1], in assay [2], in [3], in assay [4], in assay [5] and in [6] was inactive. Also, the call in assay [7], in assay [8], in assay [9], in [10], in assay [11] and in assay [12] was inactive. Also, the result in [13], in [14], in assay [15], in assay [16], in assay [17] and in assay [18] was inactive. Also, the compound was called inactive in [19] and in assay [20].

Consider `CC(=O)CCC(C)C`, for which the outcome in [1], in assay [2], in assay [3], in [4], in [5] and in assay [6] was inactive. Further, the result in [7], in [8], in assay [9], in assay [10], in assay [11] and in [12] was inactive. The outcome in assay [13], in assay [14], in [15], in [16], in assay [17] and in assay [18] was inactive. Further, the compound was classed as inactive in [19] and in assay [20].

As for `O=C1c2ccccc2C(=O)c2c(Cl)cccc21`, the compound was called inactive in assay [1], in assay [2], in assay [3], in assay [4], in assay [5] and in assay [6]. The compound was classed as inactive in [7], in assay [8], in assay [9], in assay [10], in assay [11] and in assay [12]. Moreover, the compound was classed as inactive in [13], in [14], in assay [15], in assay [16], in assay [17] and in assay [18]. The compound was called inactive in [19] and in assay [20].

On to `OCCCC(F)(F)C(F)(F)C(F)(F)C(F)(F)C(F)(F)C(F)(F)C(F)(F)C(F)(F)F`, for which the concentration at half-maximal activity (AC50) was 21 µM (active) in assay [1], 64.3 µM (active) in assay [9] and 22 µM (active) in assay [10]. Also, the compound was classed as inactive in assay [2], in assay [3], in assay [4], in assay [5], in assay [6] and in assay [7]. The compound was called inactive in assay [8], in assay [11], in [12], in [13], in [14] and in assay [15]. The compound was classed as inactive in assay [16], in [17], in assay [18], in [19] and in [20].

As for `OCC(O)CC(F)(F)C(F)(F)C(F)(F)C(F)(F)C(F)(F)C(F)(F)C(F)(F)C(F)(F)F` (stereo not given), the call in assay [1], in assay [2], in assay [3], in assay [4], in assay [5] and in assay [6] was inactive. Besides, the result in assay [7], in assay [8], in assay [9], in assay [10], in assay [11] and in [12] was inactive. Also, the compound was classed as inactive in [13], in assay [14], in assay [15], in assay [16], in [18] and in [19]. Moreover, in assay [20], the compound was called inactive. Also, the concentration at half-maximal activity (AC50) in assay [17] was 9.97 µM (active).

`CCN(CC)c1ccc(N=Nc2ccccc2)cc1`: the concentration at half-maximal activity (AC50) in [1] is 50 µM (active); in assay [6], 5.68 µM (active); in assay [7], 72.7 µM (active); in assay [9], 78.8 µM (active); in [12], 20.9 µM (active); in assay [14] it was 12.3 µM (active). The half-maximal activity concentration (AC50) in [18] is 26.9 µM (active). Moreover, the compound was called inactive in assay [2], in assay [3], in assay [4], in [5], in assay [8] and in [10]. Moreover, the compound was classed as inactive in assay [11], in [13], in assay [15], in assay [16], in [17] and in assay [19]. Besides, the call in assay [20] was inactive.

As for `FC(F)(F)C(F)(F)C(F)(F)CC1CO1` (stereo not given), the outcome in assay [1], in [2], in assay [3], in [4], in assay [5] and in [6] was inactive. For the same compound, the call in assay [7], in assay [8], in [9], in [10], in assay [11] and in assay [12] was inactive. Besides, the compound was called inactive in assay [13], in [14], in [15], in assay [16], in assay [17] and in [18]. Moreover, the compound was classed as inactive in [19] and in assay [20].
